# According to PubChem BioAssay (NCATS):
# Values without a mark were called inactive. Records with an inconclusive call do not appear. Where a call stands in place of a potency, no number is given. The source made the active and inactive calls. Calls follow the shape of the dose curve; as a rule, active = well fitted curve in the direction sought with a large enough effect; inconclusive = small, poorly fitted or top-dose-only effect, or another doubt; inactive = no such curve, though single readings can be large; an effect the other way counts as inactive or inconclusive.
# How the values were obtained:
# [1] = HepG2 viability counterscreen (readout 2: ATP content) against the NCATS DSHEA and TCM libraries (AID 1794840); conditions: ATP content luminescence; series mostly up to 27.3 µM;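 also: HepG2 cells exposed to substances for about 24 h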
# Method in brief: (§1)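 Readout 1: cellular protease activity, GF-AFC substrate (25 uM final, 30 min, fluorescence 380/510 nm). Readout 2: ATP content by CellTiter-Glo luminescence after 30 min at RT. Both follow ~24 h exposure of HepG2 cells (1,000/well) to substances.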
# [2] = HepG2 viability counterscreen (readout 1: protease activity) against the NCATS DSHEA and TCM libraries (AID 1794841); conditions: qHTS concentration series; series mostly up to 27.3 µM;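 also: cells exposed to compounds for about 24 h before the protease read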
# Method in brief: as §1
# [3] = target: Cytochrome P450 2D6 (Homo sapiens) (UniProt P10635); test: qHTS for inhibitors of CYP2D6 against the NCATS DSHEA and TCM libraries (AID 1919972); conditions: CYP2D6 enzymatic inhibition, luminescence qHTS; series mostly up to 34.1 µM; also: potency is read from the fitted curve at half-maximal effect
# Method in brief: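 Luminescent P450-Glo read-out of CYP2D6 turnover of a luciferin substrate after NADPH-driven reaction of 30-45 min at room temperature. Compounds were first preincubated 15 min with enzyme at titrated concentrations; quinidine was the intraplate control.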
# [4] = KB-3-1 P-gp reporter qHTS against the NCATS DSHEA and TCM libraries (AID 1919975); conditions: KB-3-1 parental cells, CellTiter-Glo luminescence viability, 72 h; series mostly up to 26.1 µM
# Method in brief: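 Cell viability by CellTiter-Glo luminescence following ~72 h compound exposure (concentration-response). Uses parental, non-P-gp-overexpressing KB-3-1 line, 500 cells/well in DMEM/10% FBS, attached ~4 h before dosing.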
# [5] = target: Cytochrome P450 1A2 (Homo sapiens) (UniProt P05177); test: qHTS for inhibitors of CYPIA2 against the NCATS DSHEA and TCM libraries (AID 1919976); conditions: recombinant CYP1A2 enzyme activity, luminescence; series mostly up to 37 µM; also: potency is read from the fitted curve at half-maximal effect
# Method in brief: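 Human CYP1A2 with pro-luciferin substrate (typically 100 mM KPO4), 15 min preincubation with compound, then 1x NADPH regeneration for 30-45 min at room temperature in the dark. Luciferin quantified by luciferase luminescence; furafylline intraplate control.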
# [6] = qHTS Counterscreen for compound interference against the NCATS DSHEA and TCM libraries (AID 1919978); conditions: firefly luciferase detection reagent interference, luminescence;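 also: compounds preincubated with 1 µM D-luciferin or buffer before detection reagent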
# Method in brief: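 With 1 uM D-luciferin or phosphate buffer only, compounds at final 19.5 nM–39.8 uM were incubated for 15 min at room temperature. Luciferase detection reagent was then added, and luminescence was measured after a further 30 min at room temperature.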
# [7] = Dual reporter qHTS for agonist of Pregnane X Receptor (hPXR) against the NCATS DSHEA and TCM libraries: Fluorescence readout (AID 1920058); conditions: PXR dual reporter cells; series mostly up to 40 µM
# Method in brief: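 hPXR-Luc HepG2 cells, 2000/well in charcoal-stripped serum, attached 5 h, dosed for ~24 h at 37 °C. Fluorescence read is CellTiter-Fluor viability (Ex/Em 405/540 nm); rifampicin positive, tetraoctyl ammonium bromide (92 µM) cytotoxicity controls.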
# [8] = target: Nuclear receptor subfamily 1 group I member 2 (Homo sapiens) (UniProt O75469); test: Dual reporter qHTS for antagonist of Pregnane X Receptor (hPXR) against the NCATS DSHEA and TCM libraries: Luminescence Readout (AID 1920060); conditions: hPXR dual reporter cells, luciferase luminescence, antagonist mode; series mostly up to 40 µM;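 also: HepG2 cells carrying hPXR luciferase reporter stimulated with rifampicin at 2 µM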
# Method in brief: (§2)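 Antagonist mode: rifampicin 2 uM final co-added with compounds to hPXR-LucHepG2 cells for 24 h at 37C. Viability by CellTiter-Fluor, Ex/Em 405/540 nm, 1 h; reporter by ONE-Glo luminescence.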
# [9] = Dual reporter qHTS for antagonist of Pregnane X Receptor (hPXR) against the NCATS DSHEA and TCM libraries: Fluorescence Readout (AID 1920061); conditions: PXR dual reporter cells, antagonist mode; series mostly up to 40 µM
# Method in brief: as §2
# [10] = target: Cytochrome P450 2C19 (Homo sapiens) (UniProt P33261); test: qHTS Assay for Inhibitors and Substrates of Cytochrome P450 2C19 (AID 899); conditions: recombinant CYP2C19, luciferin-H EGE luminescence; series mostly up to 57.1 µM; also: potency is read from the fitted curve at half-maximal effect; nearly all actives have a fitted effect of over 60% in size
# Method in brief: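 5nM enzyme + 10uM Luciferin-H EGE (=KM), 50mM KPO4; cpd pin-transferred, 10 min 37C; NADPH regen, 60 min 37C; stopped w/ luciferin detection reagent, 20 min; luminescence. Normalized to 57uM ketoconazole (AC100).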
# [11] = Viability counterscreen for antagonist of constitutive androstane receptor (CAR) against the NCATS DSHEA and TCM libraries (AID 1794837); conditions: CAR reporter cell line viability counterscreen, qHTS; series mostly up to 40 µM;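 also: compound exposure lasted 24 h before viability reading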
# Method in brief: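 Viability was measured by CellTiter-Fluor fluorescence (405/540 nm, 1 hr) in HepG2-CYP2B6-hCAR cells. Cells were co-treated 24 hr with 48 uM CITCO (final), antagonist mode, and test substances.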
# [12] = qHTS profiling for inhibitors of Plasmodium falciparum proliferation (AID 504749); also: nearly all actives have a fitted effect of over 60% in size; conditions: P. falciparum in erythrocytes, SYBR Green DNA, 72 h; at 12.8 µM (top of the series); parasite line A
# Method in brief: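 Infected RBCs, 0.3% parasitemia/2.5% Hct final; cpd 72 h, 37 C, 5% CO2; lysis buffer with saponin/triton/SYBR Green I, o/n RT dark; FI 485/535; norm. to artemisinin (0.29 uM) and DMSO.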
# Sequence of Cytochrome P450 1A2 (Homo sapiens) (P05177 whole entry, looked up): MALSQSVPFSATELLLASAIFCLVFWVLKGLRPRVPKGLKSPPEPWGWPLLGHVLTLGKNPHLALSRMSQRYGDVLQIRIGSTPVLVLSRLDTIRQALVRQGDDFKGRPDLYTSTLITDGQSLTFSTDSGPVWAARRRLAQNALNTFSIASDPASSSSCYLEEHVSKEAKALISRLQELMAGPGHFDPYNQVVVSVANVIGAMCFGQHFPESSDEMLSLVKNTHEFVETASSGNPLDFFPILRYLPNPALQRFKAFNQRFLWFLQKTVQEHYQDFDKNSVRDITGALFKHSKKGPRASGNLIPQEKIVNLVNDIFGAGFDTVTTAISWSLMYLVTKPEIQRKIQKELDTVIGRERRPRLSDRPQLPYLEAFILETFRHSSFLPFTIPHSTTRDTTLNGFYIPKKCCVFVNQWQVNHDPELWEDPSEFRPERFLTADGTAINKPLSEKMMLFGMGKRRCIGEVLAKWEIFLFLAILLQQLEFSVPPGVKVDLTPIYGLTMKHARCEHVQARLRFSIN
# Sequence of Nuclear receptor subfamily 1 group I member 2 (Homo sapiens) (O75469 whole entry, looked up): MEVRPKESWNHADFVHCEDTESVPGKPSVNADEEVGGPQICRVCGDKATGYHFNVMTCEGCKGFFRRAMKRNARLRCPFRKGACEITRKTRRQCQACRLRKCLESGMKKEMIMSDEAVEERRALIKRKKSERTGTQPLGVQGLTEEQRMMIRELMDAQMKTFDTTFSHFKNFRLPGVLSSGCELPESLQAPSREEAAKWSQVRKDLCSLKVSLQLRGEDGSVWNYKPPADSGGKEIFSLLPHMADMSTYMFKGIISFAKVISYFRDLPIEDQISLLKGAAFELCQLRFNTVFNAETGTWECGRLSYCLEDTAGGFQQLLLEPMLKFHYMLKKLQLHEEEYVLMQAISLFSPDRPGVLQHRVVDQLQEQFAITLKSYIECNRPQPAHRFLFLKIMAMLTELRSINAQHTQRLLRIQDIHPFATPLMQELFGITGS
# Sequence of Cytochrome P450 2D6 (Homo sapiens) (P10635 whole entry, looked up): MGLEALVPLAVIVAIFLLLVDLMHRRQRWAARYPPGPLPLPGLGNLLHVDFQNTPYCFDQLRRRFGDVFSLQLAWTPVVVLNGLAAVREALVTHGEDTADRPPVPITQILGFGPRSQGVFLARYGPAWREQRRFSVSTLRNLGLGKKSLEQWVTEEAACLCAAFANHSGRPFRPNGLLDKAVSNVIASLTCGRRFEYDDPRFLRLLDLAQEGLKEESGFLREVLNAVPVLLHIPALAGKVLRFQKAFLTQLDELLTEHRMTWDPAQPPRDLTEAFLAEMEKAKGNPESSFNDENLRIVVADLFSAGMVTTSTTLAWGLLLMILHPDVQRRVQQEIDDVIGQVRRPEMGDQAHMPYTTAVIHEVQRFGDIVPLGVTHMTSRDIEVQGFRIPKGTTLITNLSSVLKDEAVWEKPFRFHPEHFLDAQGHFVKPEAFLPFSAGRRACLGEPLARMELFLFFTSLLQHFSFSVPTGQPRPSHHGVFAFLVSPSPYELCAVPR
# Sequence of Cytochrome P450 2C19 (Homo sapiens) (P33261 whole entry, looked up): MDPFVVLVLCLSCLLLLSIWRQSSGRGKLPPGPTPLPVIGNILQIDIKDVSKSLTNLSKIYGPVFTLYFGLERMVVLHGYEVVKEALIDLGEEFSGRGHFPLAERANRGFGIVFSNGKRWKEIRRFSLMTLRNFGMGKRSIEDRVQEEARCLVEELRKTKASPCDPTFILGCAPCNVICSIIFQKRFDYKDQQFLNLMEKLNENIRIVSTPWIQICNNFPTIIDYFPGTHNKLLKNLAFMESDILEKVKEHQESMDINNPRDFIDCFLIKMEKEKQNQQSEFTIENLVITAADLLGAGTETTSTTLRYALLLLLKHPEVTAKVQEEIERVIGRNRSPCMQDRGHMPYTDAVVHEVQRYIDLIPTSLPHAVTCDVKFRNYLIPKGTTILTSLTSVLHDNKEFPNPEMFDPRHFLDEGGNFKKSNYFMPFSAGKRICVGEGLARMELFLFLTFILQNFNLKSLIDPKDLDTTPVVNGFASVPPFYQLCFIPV
SMILES,outcome [1],outcome [2],Potency [3],outcome [4],Potency [5],max response [6] [%],outcome [7],outcome [8],outcome [9],Potency [10],outcome [11],"activity, negative = inhibition [12] [%]"
NC(Cc1c[nH]c2ccccc12)C(=O)O (centres undefined),inactive,inactive,inactive,inactive,3.55 µM (active),1.56,inactive,inactive,inactive,–,–,–
FC(F)(F)c1ccccc1-c1ccc2ncnc(NCc3cccs3)c2c1,–,–,–,–,–,–,–,–,–,3.16 µM (active),–,–
COc1ccc2ccc(=O)oc2c1,inactive,inactive,inactive,inactive,14.1 µM (active),3.31,inactive,inactive,inactive,–,inactive,–
C=C[C@](C)(O)CCC=C(C)C,inactive,inactive,inactive,inactive,3.55 µM (active),-3.94,inactive,inactive,inactive,–,inactive,–
O=c1ccc2ccc(O)cc2o1,inactive,inactive,inactive,inactive,inactive,2.6,inactive,inactive,inactive,–,inactive,–
C=C(C)[C@H]1CC=C(C)C(=O)C1,inactive,inactive,inactive,inactive,inactive,1.32,inactive,inactive,inactive,–,inactive,–
CC(C)N1CCN(c2ccc(OC[C@@H]3CO[C@@](Cn4cncn4)(c4ccc(Cl)cc4Cl)O3)cc2)CC1,–,–,–,–,–,–,–,–,–,–,–,5.81
COC(=O)C1=CO[C@@H](C)[C@H]2CN3CCc4c([nH]c5ccccc45)[C@@H]3C[C@H]12,inactive,inactive,0.0398 µM (active),inactive,3.55 µM (active),-2.56,inactive,inactive,inactive,–,inactive,–
O=C(/C=C/c1ccc(O)c(O)c1)OC(Cc1ccc(O)c(O)c1)C(=O)O (centres undefined),inactive,inactive,inactive,inactive,–,-4.37,inactive,–,inactive,–,inactive,–
